Assay results reported in PubChem BioAssay AID651718 (The Scripps Research Institute Molecular Screening Center, 2012).
The campaign covered roughly 360,000 compounds. About 2,700 (0.75%) were called active. For the sample, actives were picked, then their nearest neighbours and some compounds at random. A number with no mark means an inactive call. Rule as the data show it: active = inhibition above about 4.5%; inactive = the rest.

These compounds were tested on Methionine sulfoxide reductase A (Bos taurus) (assay: inhibition of methionine sulfoxide reductase A – biochemical, absorbance, bovine, HTS, primary screen (AID 651718;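 also: 0% = vehicle wells with enzyme and 100% = reference inhibitor wells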)). Conditions: purified bovine MsrA, absorbance read-out; at 15.5 µM; active compounds read high.

Structure (SMILES)	inhibition
O=C(Cc1ccc([N+](=O)[O-])cc1)N/N=C/c1ccco1	1.04%
COc1cc(Cl)c(S(=O)(=O)n2cnc(C)c2)cc1Cl	0.89%
O=C(NCc1ccccc1)[C@H]1CCCN1C(=O)[C@H]1CCCN1C(=O)N1CCOCC1	-0.41%
CSCc1nnc(NC(=O)c2ccc(S(=O)(=O)N3CCCCC3C)cc2)o1 (stereo not drawn)	-0.31%
CCOC(=O)c1c(C(C#N)C#N)cc(C)nc1C	5.28% (active)
COc1cccc(CNC(=O)[C@H]2CCCN2C(=O)[C@H]2CCCN2C(=O)c2cc(F)cc(F)c2)c1	0.79%
COc1ccc(CCNC(=O)c2ccccc2-c2ccccc2C(=O)O)cc1OC	-1.11%
CC(C)[C@H]1COCCS(=O)(=O)N1Cc1ccccc1-c1cccc2c1sc1ccccc12	1.34%
CN1CCCc2nc(-c3ccccc3)ccc21	-0.16%
CCCCOCC1CN(CCCC)S(=O)(=O)c2c(Oc3ccc(F)cc3)cccc2O1 (stereo not drawn)	0.09%
COc1ccc(CN2CCCC(C(=O)N3CCCCC3)C2)cc1 (stereo not drawn)	-0.76%
O=c1[nH]c(-c2ccccc2)cn1C1CCN(Cc2ccc(-c3nc4ccc(F)cc4nc3-c3ccccc3)cc2)CC1	1.06%
CN1CCN(CC(=O)C23CC4CC(CC(C4)C2)C3)CC1	-0.74%
Cc1cccc2cc(C#N)c(N3CCCC3)nc12	7.71% (active)
Cc1n[nH]c(=O)nc1N/N=C/c1cccs1	5.54% (active)
COc1cc(C=NC2CCCCC2)ccc1O	3.96%
CC(C)C[C@H](NC(=O)CC1CCCC1)C(=O)N1CCC[C@H]1C(=O)NCc1ccccc1	0.9%
C[C@H](O)[C@@H]1C(=O)N2CCc3c([nH]c4c(-c5ccc6c(c5)OCO6)cccc34)[C@@H]2C[C@@H]1N(C)C(=O)c1ccco1	-0.82%
O=C1[C@@H](c2ccccc2)[C@@H](c2ccccc2)N1c1ccccc1	0%
C[C@H]1CN([C@@H](C)CO)C(=O)CCCn2nncc2CO[C@@H]1CN(C)C(=O)Nc1ccc(N2CCN(C)CC2)cc1	-0.42%
CC1CCCN(c2cccc3c2S(=O)(=O)N(Cc2ccc(F)cc2)[C@@H](C)[C@H](c2ccccc2)O3)C1 (stereo partly drawn)	0.93%
Cc1ccc(-c2noc(CC(c3ccccc3)c3ccccc3)n2)cc1	0.66%

Structure (SMILES)	inhibition
C=CC1=CCN(S(=O)(=O)C(C)(C)C)[C@@H]1CCO	-1.1%
CCOc1cc(/C=C2\SC(N3CCCCC3)=NC2=O)ccc1O	4.93% (active)
COc1ccc(-c2ccc(Nc3ccc(S(=O)(=O)N4CCCC4)cc3)nn2)cc1OC	5.88% (active)
CCOC(=O)c1ccc(NNC(C)=O)c([N+](=O)[O-])c1	-0.39%
COC(=O)C1=C(C(=O)OC)C2C=C(C(C)C)C1C(=O)C2(C)O (stereo not drawn)	0.16%
COc1ccc(S(=O)(=O)NC(C)c2ccccc2)cc1C(=O)N1CCCCC1 (stereo not drawn)	0.8%
CCC(=O)c1ccc(OC(=O)/C=C/c2cc(OC)c(OC)c(OC)c2)cc1	1.16%
CC(=O)N1N=C(c2ccncc2)OC1(Cc1ccccc1)Cc1ccccc1	11.8% (active)
COC(=O)C1=C(C)N(Cc2ccc(C(F)(F)F)cc2)C(=NCc2ccc(C(F)(F)F)cc2)NC1c1cccc(Cl)c1 (stereo not drawn)	-2.13%
Cc1cc(N2CCN(C(=O)OC(C)(C)C)C[C@H]2C)ccc1N1CCN(Cc2ccccc2)[C@H](C)C1	-0.82%
Cc1ccc(CC2(C)C(=O)Nc3ccc(OC(F)(F)F)cc32)cc1 (stereo not drawn)	9.02% (active)
CCOC(=O)C/C(C)=N\Nc1ccc([N+](=O)[O-])cc1[N+](=O)[O-]	12.8% (active)
O=c1[nH][nH]c2c1[C@H](c1ccc(Cl)cc1)O[C@H](CCc1ccccc1)C2	-0.84%
COc1ccc(SSc2ccc(OC)cc2C(=O)O)c(C(=O)O)c1	3.29%
O=C(O)c1ccccc1Cc1ccc(F)c2ccccc12	0.31%
COc1ccccc1C(=O)N1O[C@]23C=C[C@]14C[C@@H](O)CC[C@]4(C)C2CC[C@]1(C)[C@@H]([C@H](C)/C=C/[C@H](C)C(C)C)CC[C@H]13 (stereo partly drawn)	-0.78%
CC1(C)CC(=O)C=C(c2ccc3ncccc3c2)C1	0.6%
Oc1c(C(c2ccco2)N2CCC3(CC2)OCCO3)sc2ncnn12 (stereo not drawn)	1.08%
CC(C)(C)OC(=O)N/N=C/c1ccc(C(=O)O)cc1	1.73%
Cc1ccc2nc(CN(C)C(=O)[C@@H](Cc3ccccc3)NC(=O)[C@H]3O[C@@H](n4ccc(=O)[nH]c4=O)[C@H](O)[C@@H]3O)[nH]c2c1	0.5%
COc1ccccc1Oc1ccc(N/C=C2/CCCC2=O)cc1	1.18%
